Out of some 53,000 sequences screened, about 3,700 (7%) were called active. Many of the other results were omitted from the sample, so actives are more common in it than they were. Unmarked numbers belong to inactive results.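 Rule for the calls: active = gene knockdowns whose robust z-score for IL-1 alpha signal is at least 2 or at most -2, so actives lie on both sides; inactive = the rest.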

The experiment can be described thus: Components of the Cytosolic LPS Sensing Pathway: Gene Identification via Genome-wide siRNA Screen.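 Note: robust z of the log signal after scaling to non-targeting control siRNA wells of the plate.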 The note with it: RAW264.7 macrophages, IL-1a HTRF, actives lie on both sides, screened at 100 nM (by protocol), cells primed 5 h with Pam3CSK4 first. The gist of the method:
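RAW264.7; siRNA 100 nM final, RNAiMAX, 48h 37 degrees C; Pam3CSK4 5 h; LipidA + TransIT-TKO 24 h; IL-1a HTRF; CellTiter-Glo viability; robust z vs negative-control median.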
On the technique in general: Time-resolved FRET reads energy transfer from a long-lived donor to a nearby acceptor.
For GCAGUUCAUGUCCUGAAUATT against Olfr308, the z-score was -1.49. For GGAGGAUGAGAAAGAAGAGTT against Gja8, the z-score is -0.176. Turning to CCUACUCAAGAAGCUCAGUTT against Hpse, the z-score is -2.47 (active).

For GCCAGAAAUACCUGUCGGATT against Cdc37, the z-score was -0.229. As for “CCUUACACUAAGAAAAAGGTT against Rad50”, the figure is -0.0689. Turning to GGCUCAAAACCACACCACUTT against Olfr477, the z-score was -2.75 (active). With GGACAUGACAUCCAAAGACTT against Prmt1, the z-score is -0.649. Take GCUGGCGGAGCAAACUCAATT against Foxd3: the z-score is 0.756.

On to CCUGUCGUUCCUCCUUACATT against Sec11a, for which the z-score is -1.29. Regarding GGAGGAAAUACAUGAUAAATT against Strap, the z-score was -0.159. As for CCAGACUGAGAAGAUAUGATT against Meox2, the z-score is -0.146. For the sequence GCUAUGUCAACAGUAACAUTT against Mmel1, the z-score was -0.683. Turning to GUCCGUCUCGGAGAAAUGUTT against Ccdc106, the z-score was -2.28 (active). GGUUGAUGGGAAAACAAUATT against Rab11a: the z-score was -0.6. Turning to GGCUCAGAAACAACAGGCUTT against Sh2d3c, the z-score was -1.19. On to GCUAGGAUUGUUCACAAACTT against Spdef, for which the z-score is -0.707. As for “GCUUCAUCGAACAAGUCGCTT against Pcbd1”, the z-score was 0.715. As to GGAACUUGUACAAAUAGGATT against Lpcat1, the z-score is 0.587. As to UGGCAAGAUUGAAACCAUATT against Hnrnpa3, the z-score was -1.61. As for UCUAUCUCAUUACUAUUGUTT against Olfr190, the z-score was 0.649. Take GGCUAAAUGCCGAUGUACUTT against Gapvd1: the z-score is 2.08 (active).

In the case of GCUCAACAGCAGUGACGAUTT against Nras, the z-score is -0.701. As for GCUUAAACCGCCUAUGUUCTT against Spcs1, the figure is 0.782; as for GGGAUGCUAACAGGUGUCATT against Tkfc, -0.12; as for GGAACAUUCUCUCCUUAUGTT against Ctps, -0.168.

Regarding CCAUACAAGAGUGACAGUUTT against Olfr810, the z-score is -0.736. The same measure for GGAUCUUCAAUUCGUUGGUTT against Cachd1: 2.75 (active); for GGGUCCCUAAGCAUGUUCCTT against Slfn10-ps: 0.618; for “GGAGGUGACCUGUAAUCCCTT against Msmb”: 0.0151. For GGACCUCAGCGAAGACAAUTT against Cd300e, the z-score was 0.114. On to GGAAGAAAAACAGAGGAGATT against Cts7, for which the z-score was -0.877. Take CGUUGUAUGCUAGUACUGATT against Olfr1501: the z-score was -1.17. Turning to GGAAAUAAACCACCUCUUCTT against Olfr437, the z-score was 2.36 (active).

For the sequence CCAACACUACCAGAGAACGTT against Pfkfb1, the z-score was -0.808. With CCUCGACUUUUAUUUGGAUTT against Smg6, the z-score was -0.0389. Take GGUCUUGGCACAAUUACAUTT against Actl6a: the z-score was -2.07 (active). Take GCUCCAGAAUAUAUUGUUCTT against Arfgap3: the z-score is 1.39. Regarding GCUUCCCUGCCGUGAUGAUTT against Git1, the z-score was -1.15. Take CGAGCUAACAGCAUUGCUGTT against Ajuba: the z-score was 0.532. On to GCAGUAAAUGUCCCAUCCGTT against Caskin1, for which the z-score is -1.28. In the case of GAUGGAUCGAACUCUGCACTT against Stard10, the z-score is -0.957. In the case of CCUCUCCAACAACCAACUATT against Lrrc47, the z-score was -0.27.

In the case of GGCAGCUAAGUACGUUCAUTT against Gba, the z-score was 0.177. The same measure for GGCAUGUUCCUCAUAUGCCTT against Lrit1: -2.01 (active); for CGAAAUGAAAACUUCCUGGTT against Mab21l1: 0.989; for GGACAAUGAACUGAUUACCTT against Ap1s2: 0.992. For GGAUUCACUAGCAUUGUAGTT against Guca1b, the z-score is -0.725. As for GGACGGAGGAUUCUGAAACTT against Prepl, the figure is 2.42 (active). On to GGUAGGAAACCUCUCAGAGTT against Kcnc1, for which the z-score was 0.85. As to GGUCGUGAUAAACAUAUCATT against Cep85, the z-score was -1.1. For the sequence GCACUGAUGUAAGGUAACCTT against Prdm4, the z-score was 2.48 (active). As to GGAAAAUCGGUUAUCAUAATT against Pde7a, the z-score is -0.684.

As for CCUAAAAAGAGGAAAAGGGTT against Psg29, the z-score was -0.254. For the sequence UGGCAAAAAGGUGAUAACUTT against Hbb-b2, the z-score is 0.86. The same measure for GGCAGUUCAUGUUUAAAGATT against Fgfr1op2: -0.381. Take GGGAUUCUGUCUGCACUGUTT against Olfr1145: the z-score was -2.51 (active). In the case of GCAACGACUCUAAUGACUUTT against Slc38a1, the z-score is -0.515. GGCUAUGACAAUGCCUACATT against Maged2: the z-score was 0.00495. As for GGACAUAGCAUCUUCACUUTT against Mpp3, the z-score is -1.31. Take AGGAAUGCCCAGGUCUCAGTT against Lst1: the z-score is -1.07. For CCAAGCUUACACUAGUGUUTT against Cdk6, the z-score was -0.429. Regarding CAAGUACAAGCAGUUGACCTT against BC061237, the z-score is -0.0958. As for GGGCAUCAUGAAACUAUGUTT against Kbtbd4, the figure is -2.59 (active). In the case of GCCAAGUAAAACCAAAUGUTT against Ldlrad4, the z-score was -1.85.

As to GGGAUGGAGAAUCAAGAUATT against Tmem117, the z-score is -1.9. For GCAAUACUUAUCCAUUGCGTT against Msx3, the z-score is -0.42. In the case of GGUAUCCAGAUGAAAGAUGTT against Nlrp10, the z-score was -1.13.

Regarding GGAUAGACUUGAUUCUUGGTT against Emid1, the z-score is 0.491. As to GGAUAUUUGGAGGACAACCTT against C1s1, the z-score is 0.0678.
